PubChem BioAssay
Several values for one entry are separate records, joined by “and”; a condition that tells them apart may be missing. Identical values can stand only once. Results filed as inconclusive are left out. Activity calls are given as the source filed them.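 Rule for the calls, unless noted: active = differentiation response of at least 50%, scaled between solvent and reference control, from cells with both markers; inactive = the rest.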

What was measured:
[1] = yeast TOR pathway RPL19A-GFP modulators, primary screen, cell-based, S. cerevisiae, multiplex flow cytometry (AID 1862; in the data active = percent of DMSO control GFP below about 86%;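 note: lower values mimic rapamycin by blocking the RPL19A rise seen in DMSO cells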); conditions: S. cerevisiae RPL19A-GFP strain, flow cytometry fluorescence, 3 h; at 10 µM; stronger effect = lower value
[2] = modulators of MEP2-GFP levels in yeast, primary screen, S. cerevisiae, multiplex flow cytometry (AID 1867;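 active = GFP response, as percent of the DMSO control, above the screen-wide mean plus 3 SD, about 139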;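 note: median GFP channel fluorescence of barcode-gated MEP2-GFP cells measured by flow cytometry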); conditions: S. cerevisiae MEP2-GFP strain, 3 h, at 10 µM, stronger effect = higher value, 100% means same as DMSO wells
[3] = modulators of CIT2-GFP expression in yeast, primary screen, S. cerevisiae, GFP fusion, multiplex flow cytometry (AID 1870;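 active = percent response above a set limit, the screen-wide mean plus 3 SD, cut at about 130% in these data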;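 note: barcoded CIT2-GFP strain pooled with four other GFP strains with rapamycin as positive control; median GFP fluorescence per well over plate mean of DMSO wells so 100% = DMSO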); conditions: 3 h, at 10 µM, stronger effect = higher value
[4] = modulators of LAP4-GFP expression in yeast, primary screen, S. cerevisiae, multiplex flow cytometry (AID 1873;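 active = GFP signal, as percent of the solvent control, above the screen mean plus 3 SD, about 149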); conditions: 3 h, at 10 µM, stronger effect = higher value
[5] = modulators of AGP1-GFP expression in yeast TOR pathway, primary screen, cell-based, multiplex flow cytometry, S. cerevisiae (AID 1887;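 active = GFP signal above the screen-wide mean plus 3 SD, that is over about 124.5% of the solvent control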;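 note: AGP1-GFP fusion strain of S. cerevisiae within a five-strain barcoded multiplex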); conditions: 3 h, at 10 µM, stronger effect = higher value
[6] = inhibitors of CD8+ T cell-vesicle binding, pilot screen, LFA-1/ICAM-1 modulator project, MLPCN validation set, flow cytometry (AID 2523;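 active = response below a set limit, under 55% cells CD8-positive and vesicle-bound, and CD8 cells' 90th-percentile brightness under 279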;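 for vesicle binding response: mean PE anti-B7-1 fluorescence of CD8+ cells relative to row control; 100% = QL9-loaded vesicles with DMSO vehicle in the same plate row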); conditions: 2C mouse CD8+ T cells, at 7 µM, stronger effect = lower value; double positive events: measured here: CD8+/vesicle+ event percentage
[7] = target: Integrin beta-1 (Homo sapiens) + Integrin alpha-4 (Homo sapiens) (UniProt P13612+P05556); assay: inhibition of HUTS-21 binding to VLA-4, pilot screen, VLA-4 allosteric modulator project, U937 cells, HUTS-21 mAb, flow cytometry, validation set (AID 2674;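 active = inhibition above 50%, about 3 SD of the validation set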;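 note: antibody binding induced by the VLA-4 ligand LDV present at three times its Kd; 0% = LDV ligand with antibody and no compound and 100% = antibody without LDV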); conditions: HUTS-21 LIBS mAb binding, at 6.7 µM, stronger effect = higher value, binding induced by LDV ligand
[8] = superoxide lowering in aged yeast cells, pilot screen, validation compound set (AID 2706;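 active = superoxide response below 65% of plate, a cut near 3 SD across the whole screen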;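 note: yeast exposed to compound for one week at 30 degrees C before staining; 100% = mean of all compound wells on the same plate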); conditions: S. cerevisiae aging, superoxide DHE fluorescence; at 10 µM; stronger effect = lower value
[9] = target: Beta-adrenergic receptor kinase 1 (Homo sapiens) (UniProt P25098); assay: GRK2 binders displacing RNA aptamer, biochemical, validation, human GRK2, bead flow cytometry (AID 488806;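 active = aptamer binding inhibition above 30%, about 3 SD of noise from non-fluorescent compounds; inactive = inhibition at or below 30%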); conditions: bead-bound GRK2, FAM-aptamer displacement, at 10 µM, stronger effect = higher value
[10] = target: Beta-2 adrenergic receptor (Homo sapiens) (UniProt P07550); assay: beta2AR agonists driving receptor internalization, pilot screen, cell-based, FAP fluorogen, flow cytometry, validation set (AID 504459;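 active = percent response above 42, roughly 3 SD of non-fluorescent test compounds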;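 note: agonist-driven loss of surface beta2AR via internalization measured by FAP dye flow cytometry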); conditions: Am2.2-beta2AR cells, FAP surface receptor flow cytometry; at 10 µM; stronger effect = higher value
[11] = target: AP-2 complex subunit beta (Homo sapiens) (UniProt P63010); assay: inhibitors of arrestin peptide binding to AP2, pilot screen, biochemical, validation set, GST-AP2 beads, flow cytometry (AID 504541;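 active = inhibition above 54%, about 3 SD of non-fluorescent compounds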;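 note: AP2 carries R879A mutation and is captured from E. coli lysate; bead-bound FITC arrestin peptide fluorescence measuring arrestin peptide binding to AP2; 0% = DMSO wells and 100% = excess unlabeled arrestin peptide control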); conditions: FITC arrestin peptide, at 10 µM, stronger effect = higher value, AP2 beta2 appendage fragment, R879A mutant
[12] = yeast V-ATPase proton transport modulators, S. cerevisiae, pHLuorin, HTS validation (AID 504600; in the data active = response above about 15%;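 note: plate controls were DMSO for no effect and reference compound for full effect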); conditions: S. cerevisiae pHLuorin cytosolic pH, at 10 µM, stronger effect = higher value
[13] = tested on: anti-desmoglein-3 scFv antibody binding to human DSG3; assay: inhibitors of anti-DSG3 scFv binding to DSG3, pilot screen, biochemical, validation compound set, bead-based, flow cytometry (AID 588368;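 active = binding below the plate cutoff, the plate median minus 3 SD, with a reading above zero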;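 note: signal is the median channel fluorescence of bead-bound GFP antibody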); conditions: Protein G beads, DSG3-Fc, scFv-GFP binding, at 10 µM, stronger effect = lower value
[14] = inhibitors of fungal efflux pumps CDR1, CDR2, MDR1, pilot screen, validation compound set, multiplex, phenotypic (AID 588506;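 active = efflux inhibition above 0.42, the validation set average plus 4 SD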;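 note: Nile Red retained in cells so higher fluorescence means more efflux inhibition; 0 = negative control wells and 1 = enniatin B 25 µM full block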); conditions: S. cerevisiae pump-expressing triplex, Nile Red efflux flow cytometry; at 10 µM; stronger effect = higher value; the pumps come from Candida albicans
[15] = target: ATP-binding cassette sub-family B member 6 (Homo sapiens) (UniProt Q9NP58); assay: ABCB6 transporter inhibitors, pilot screen, K562-ABCB6 cells, flow cytometry, validation set (AID 588550;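 active = inhibition above the screen-wide mean plus 3 SD, about 51%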;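 note: 0% = DMSO wells and 100% = benzethonium chloride 70 µM positive control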); conditions: K562-ABCB6 porphyrin accumulation, 1 h, at 10 µM, stronger effect = higher value
[16] = promoters of myeloid differentiation in arrested cells, primary screen, cell-based, GFP/MAC1 double positive, flow cytometry, validation set (AID 588685); conditions: ER-HoxA9 marrow cells, stronger effect = higher value, normalized: vehicle 0, fulvestrant 100;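 note: compound exposure lasts four days before antibody staining and flow analysis; 0% = DMSO wells and 100% = 5 µM fulvestrant positive control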

Sequence of Integrin beta-1 (Homo sapiens) + Integrin alpha-4 (Homo sapiens) (P05556 whole entry, looked up): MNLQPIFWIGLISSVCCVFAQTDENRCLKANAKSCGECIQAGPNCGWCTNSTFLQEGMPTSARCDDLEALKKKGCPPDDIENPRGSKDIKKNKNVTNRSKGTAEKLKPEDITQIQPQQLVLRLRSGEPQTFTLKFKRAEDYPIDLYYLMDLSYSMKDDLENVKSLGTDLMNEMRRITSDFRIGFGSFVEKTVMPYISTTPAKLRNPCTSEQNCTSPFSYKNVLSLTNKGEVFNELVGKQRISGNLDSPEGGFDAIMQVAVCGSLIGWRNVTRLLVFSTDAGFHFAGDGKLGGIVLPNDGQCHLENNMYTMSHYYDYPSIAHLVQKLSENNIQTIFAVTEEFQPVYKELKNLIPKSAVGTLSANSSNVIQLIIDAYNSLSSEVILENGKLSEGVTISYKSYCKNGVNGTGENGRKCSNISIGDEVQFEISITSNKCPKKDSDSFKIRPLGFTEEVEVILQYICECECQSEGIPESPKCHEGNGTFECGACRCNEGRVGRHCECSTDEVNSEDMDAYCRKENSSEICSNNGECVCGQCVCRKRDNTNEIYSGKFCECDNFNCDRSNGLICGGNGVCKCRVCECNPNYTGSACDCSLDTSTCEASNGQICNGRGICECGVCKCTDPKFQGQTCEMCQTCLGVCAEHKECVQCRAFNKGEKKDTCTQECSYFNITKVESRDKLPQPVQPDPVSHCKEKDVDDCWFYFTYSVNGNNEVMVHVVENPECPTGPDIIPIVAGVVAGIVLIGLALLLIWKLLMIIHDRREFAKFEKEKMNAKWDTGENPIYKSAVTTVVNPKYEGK
Sequence of Integrin beta-1 (Homo sapiens) + Integrin alpha-4 (Homo sapiens) (P13612 whole entry, looked up): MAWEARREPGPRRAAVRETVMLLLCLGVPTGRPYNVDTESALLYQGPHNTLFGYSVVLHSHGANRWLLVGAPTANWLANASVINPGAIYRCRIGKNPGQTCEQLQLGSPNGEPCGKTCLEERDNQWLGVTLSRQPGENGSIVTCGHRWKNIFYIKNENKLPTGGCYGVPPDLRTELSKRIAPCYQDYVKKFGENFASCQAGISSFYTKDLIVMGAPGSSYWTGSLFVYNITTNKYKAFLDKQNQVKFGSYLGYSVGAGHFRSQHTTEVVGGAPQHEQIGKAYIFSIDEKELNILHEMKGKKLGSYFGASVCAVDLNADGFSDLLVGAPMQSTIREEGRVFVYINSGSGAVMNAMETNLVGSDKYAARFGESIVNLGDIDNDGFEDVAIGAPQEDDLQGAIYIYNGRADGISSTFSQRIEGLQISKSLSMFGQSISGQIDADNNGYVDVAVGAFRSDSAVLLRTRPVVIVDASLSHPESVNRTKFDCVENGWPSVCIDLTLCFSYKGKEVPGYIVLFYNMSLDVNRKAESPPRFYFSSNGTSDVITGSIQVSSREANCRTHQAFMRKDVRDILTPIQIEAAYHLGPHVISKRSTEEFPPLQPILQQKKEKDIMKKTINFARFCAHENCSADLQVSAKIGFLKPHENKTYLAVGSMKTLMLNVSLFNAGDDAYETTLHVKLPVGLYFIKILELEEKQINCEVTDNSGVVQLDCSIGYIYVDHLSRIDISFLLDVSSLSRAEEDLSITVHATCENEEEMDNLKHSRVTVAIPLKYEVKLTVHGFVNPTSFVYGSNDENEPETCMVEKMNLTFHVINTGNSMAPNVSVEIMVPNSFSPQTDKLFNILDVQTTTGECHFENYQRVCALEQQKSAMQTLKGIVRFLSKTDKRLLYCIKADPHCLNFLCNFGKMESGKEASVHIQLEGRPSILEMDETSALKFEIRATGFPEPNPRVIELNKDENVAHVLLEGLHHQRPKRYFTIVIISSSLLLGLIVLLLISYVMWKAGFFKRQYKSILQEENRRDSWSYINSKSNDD
Sequence of AP-2 complex subunit beta (Homo sapiens) (P63010 whole entry, looked up, the tested form may be a part, one chain of several): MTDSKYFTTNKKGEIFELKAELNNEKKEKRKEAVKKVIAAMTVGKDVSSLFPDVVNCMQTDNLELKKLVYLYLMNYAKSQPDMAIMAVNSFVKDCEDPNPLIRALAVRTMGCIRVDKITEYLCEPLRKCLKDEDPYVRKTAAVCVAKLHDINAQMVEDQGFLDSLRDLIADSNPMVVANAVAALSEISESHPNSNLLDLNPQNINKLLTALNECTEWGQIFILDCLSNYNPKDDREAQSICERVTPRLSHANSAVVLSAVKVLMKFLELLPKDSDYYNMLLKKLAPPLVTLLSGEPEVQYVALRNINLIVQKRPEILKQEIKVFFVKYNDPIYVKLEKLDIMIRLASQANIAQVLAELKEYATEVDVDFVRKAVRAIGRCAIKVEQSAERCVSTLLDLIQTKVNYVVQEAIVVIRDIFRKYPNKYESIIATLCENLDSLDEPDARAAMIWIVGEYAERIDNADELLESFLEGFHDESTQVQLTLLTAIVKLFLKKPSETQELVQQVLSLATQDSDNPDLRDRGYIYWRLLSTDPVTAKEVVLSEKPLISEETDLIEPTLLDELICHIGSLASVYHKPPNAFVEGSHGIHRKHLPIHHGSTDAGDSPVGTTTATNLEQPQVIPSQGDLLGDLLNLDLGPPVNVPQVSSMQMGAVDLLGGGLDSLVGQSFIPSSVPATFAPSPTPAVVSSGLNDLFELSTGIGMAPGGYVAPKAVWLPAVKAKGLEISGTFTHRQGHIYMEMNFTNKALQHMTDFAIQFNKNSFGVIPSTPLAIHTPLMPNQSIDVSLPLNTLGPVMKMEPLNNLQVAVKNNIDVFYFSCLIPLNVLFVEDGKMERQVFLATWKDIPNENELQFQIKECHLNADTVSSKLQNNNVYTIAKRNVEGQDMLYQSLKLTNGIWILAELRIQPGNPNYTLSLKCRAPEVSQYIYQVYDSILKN
Sequence of ATP-binding cassette sub-family B member 6 (Homo sapiens) (Q9NP58 whole entry, looked up): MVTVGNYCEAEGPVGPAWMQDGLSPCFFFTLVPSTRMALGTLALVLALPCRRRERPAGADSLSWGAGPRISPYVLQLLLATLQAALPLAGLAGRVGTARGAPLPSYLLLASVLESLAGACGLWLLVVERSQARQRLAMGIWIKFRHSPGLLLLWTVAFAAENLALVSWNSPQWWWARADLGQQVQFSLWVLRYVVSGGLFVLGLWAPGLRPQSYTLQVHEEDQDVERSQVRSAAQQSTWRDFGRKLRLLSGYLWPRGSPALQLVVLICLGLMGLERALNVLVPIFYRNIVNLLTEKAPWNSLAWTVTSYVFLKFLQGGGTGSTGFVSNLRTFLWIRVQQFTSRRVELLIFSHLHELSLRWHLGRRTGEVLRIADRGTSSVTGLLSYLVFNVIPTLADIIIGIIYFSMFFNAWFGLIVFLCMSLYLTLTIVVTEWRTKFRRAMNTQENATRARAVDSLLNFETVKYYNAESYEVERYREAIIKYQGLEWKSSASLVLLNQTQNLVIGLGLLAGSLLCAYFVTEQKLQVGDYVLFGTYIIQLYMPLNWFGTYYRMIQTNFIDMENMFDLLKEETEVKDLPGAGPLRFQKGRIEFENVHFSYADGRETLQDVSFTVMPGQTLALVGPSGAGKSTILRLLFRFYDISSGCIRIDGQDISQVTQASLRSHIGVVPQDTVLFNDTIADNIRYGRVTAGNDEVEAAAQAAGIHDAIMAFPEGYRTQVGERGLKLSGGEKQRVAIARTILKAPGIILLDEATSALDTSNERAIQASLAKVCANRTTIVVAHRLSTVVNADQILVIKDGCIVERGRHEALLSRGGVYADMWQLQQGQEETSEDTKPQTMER
Sequence of Beta-2 adrenergic receptor (Homo sapiens) (P07550 whole entry, looked up): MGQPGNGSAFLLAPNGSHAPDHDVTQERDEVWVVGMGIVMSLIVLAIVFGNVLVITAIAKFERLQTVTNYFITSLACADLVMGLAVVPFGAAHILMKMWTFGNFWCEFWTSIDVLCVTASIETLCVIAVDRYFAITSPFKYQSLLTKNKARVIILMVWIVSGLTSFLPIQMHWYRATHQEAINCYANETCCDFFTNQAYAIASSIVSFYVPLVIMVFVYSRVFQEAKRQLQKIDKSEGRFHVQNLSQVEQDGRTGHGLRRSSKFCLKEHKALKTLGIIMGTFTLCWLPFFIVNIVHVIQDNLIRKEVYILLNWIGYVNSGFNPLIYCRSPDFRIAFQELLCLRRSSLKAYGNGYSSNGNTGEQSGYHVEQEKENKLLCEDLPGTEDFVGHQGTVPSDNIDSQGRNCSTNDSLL
Sequence of Beta-adrenergic receptor kinase 1 (Homo sapiens) (P25098 whole entry, looked up): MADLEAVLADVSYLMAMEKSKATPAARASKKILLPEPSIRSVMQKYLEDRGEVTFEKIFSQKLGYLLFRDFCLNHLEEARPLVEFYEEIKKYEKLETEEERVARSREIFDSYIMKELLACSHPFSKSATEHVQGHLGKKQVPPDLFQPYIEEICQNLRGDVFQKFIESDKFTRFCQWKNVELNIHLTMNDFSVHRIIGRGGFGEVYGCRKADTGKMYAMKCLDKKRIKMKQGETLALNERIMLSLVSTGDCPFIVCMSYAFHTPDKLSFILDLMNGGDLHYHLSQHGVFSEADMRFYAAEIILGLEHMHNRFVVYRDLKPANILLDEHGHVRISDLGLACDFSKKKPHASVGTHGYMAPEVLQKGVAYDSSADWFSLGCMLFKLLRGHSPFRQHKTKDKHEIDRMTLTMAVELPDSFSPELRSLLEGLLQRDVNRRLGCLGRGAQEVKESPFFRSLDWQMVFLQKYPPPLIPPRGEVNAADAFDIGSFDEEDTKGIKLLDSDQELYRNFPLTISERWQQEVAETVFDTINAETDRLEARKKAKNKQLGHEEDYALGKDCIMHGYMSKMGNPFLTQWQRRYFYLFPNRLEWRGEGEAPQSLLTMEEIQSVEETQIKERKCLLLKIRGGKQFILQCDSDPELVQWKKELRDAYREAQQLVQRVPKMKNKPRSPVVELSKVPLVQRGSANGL

Row | Compound | percent of DMSO control GFP [1] | GFP response vs DMSO [2] | percent response of DMSO control [3] | GFP response vs DMSO [4] | GFP response, % of DMSO [5] | double positive events [6] | vesicle binding response [6] | inhibition [7] | superoxide response (% of plate) [8] | aptamer binding inhibition [9] | response [10] | inhibition [11] | response [12] | binding (% of control) [13] | efflux inhibition (fraction of control) [14] | inhibition [15] | differentiation response [16]
1 | CC(C)=CCC(C)(C)/C=N/NC(N)=O | 101% (inactive) | 102% (inactive) | 98.3% (inactive) | 109% (inactive) | 111% (inactive) | 59.7% | 464% (inactive) | 14.2% (inactive) | 97.9% (inactive) | 4% (inactive) | -21.9% (inactive) | -2.34% (inactive) | 1.02% (inactive) | 100% (inactive) | 0 (inactive) | 4% (inactive) | 5.85% (inactive)
2 | Cc1nnc(NS(=O)(=O)c2ccc(N)cc2)s1 | 92.4% (inactive) | 126% (inactive) | 92.6% (inactive) | 83.6% (inactive) | 92.8% (inactive) | 61.7% | 123% (inactive) | 19.1% (inactive) | 102% (inactive) | 8% (inactive) | 2.41% (inactive) | 2.68% (inactive) | 0.26% (inactive) | 100% (inactive) | -0.24 (inactive) | 14% (inactive) | 0% (inactive)
3 | CC1=C(/C=C/C(C)=C/C=C/C(C)=C/C(=O)O)C(C)(C)CCC1 | 106% (inactive) | 106% (inactive) | 103% (inactive) | 125% (inactive) | 121% (inactive) | 62.6% | 194% (inactive) | -2.82% (inactive) | 93.6% (inactive) | 1% (inactive) | -11.2% (inactive) | -5.9% (inactive) | -0.05% (inactive) | 101% (inactive) | 0.04 (inactive) | -2% (inactive) | -6.96% (inactive)
4 | CC(C)(C)N(Cc1ccccc1)C(=O)c1ccc(Br)o1 | 103% (inactive) | 102% (inactive) | 95.7% (inactive) | 107% (inactive) | 101% (inactive) | 63.4% | 147% (inactive) | -7.08% (inactive) | 101% (inactive) | 6% (inactive) | -22.8% (inactive) | 4.28% (inactive) | -8.19% (inactive) | 97.1% (inactive) | 0.04 (inactive) | 6% (inactive) | -11.9% (inactive)
5 | Cc1ccc(Cl)c(OCCCN(C)Cc2ccccc2)c1 | 100% (inactive) | 96.6% (inactive) | 98.3% (inactive) | 106% (inactive) | 106% (inactive) | 64.5% | 161% (inactive) | 13.4% (inactive) | 95% (inactive) | 2% (inactive) | -6.56% (inactive) | 0.6% (inactive) | 0.72% (inactive) | 112% (inactive) | -0.26 (inactive) | 19% (inactive) | -6.96% (inactive)
6 | CCN(CC)CCNC(=O)c1ccc(NC(C)=O)cc1 | 99.4% (inactive) | 108% (inactive) and 103% (inactive) | 101% (inactive) | 89.4% (inactive) and 90.7% (inactive) | 99.2% (inactive) and 100% (inactive) | 63.2% and 61.4% | 4990% (inactive) and 247% (inactive) | 1.62% (inactive) and -0.45% (inactive) | 100% (inactive) and 103% (inactive) | 3% (inactive) and -3% (inactive) | -11.2% (inactive) and -2.15% (inactive) | -11.4% (inactive) and 6.7% (inactive) | -1.96% (inactive) and 1.62% (inactive) | 95.9% (inactive) and 97.4% (inactive) | 0.02 (inactive) and -0.04 (inactive) | -3% (inactive) and 3% (inactive) | -6.6% (inactive) and 20.8% (inactive)
7 | CC(=O)Nc1c(I)c(NC(C)=O)c(I)c(C(=O)O)c1I | 89.3% (inactive) | 123% (inactive) | 104% (inactive) | 78.1% (inactive) | 94% (inactive) | 58.9% | 171% (inactive) | 10.3% (inactive) | 103% (inactive) | -1% (inactive) | -8.3% (inactive) | 2.48% (inactive) | 1.06% (inactive) | 95% (inactive) | 0.12 (inactive) | 9% (inactive) | 2.46% (inactive)
8 | COc1cc(C(=O)N/C(=C\c2cn(C)c3ccccc23)C(=O)NCCCO)cc(OC)c1OC | 102% (inactive) | 94.1% (inactive) | 107% (inactive) | 75.2% (inactive) | 88% (inactive) | 56.3% | 215% (inactive) | 11.9% (inactive) | 99.7% (inactive) | 2% (inactive) | 5% (inactive) | -0.03% (inactive) | 11.1% (inactive) | 100% (inactive) | 0.3 (inactive) | 7% (inactive) | -15.2% (inactive)
9 | COc1ccc(OC)c(C(=O)c2coc3ccc(O)cc23)c1 | 98.7% (inactive) | 109% (inactive) | 94.4% (inactive) | 146% (inactive) | 109% (inactive) | 63.7% | 192% (inactive) | -2.82% (inactive) | 88.2% (inactive) | 2% (inactive) | -29.6% (inactive) | -14.6% (inactive) | 4.67% (inactive) | 103% (inactive) | -0.04 (inactive) | 0% (inactive) | 0.92% (inactive)
10 | Cc1ccc(S(=O)(=O)NC(=O)NN2CCCCCC2)cc1 | 102% (inactive) | 110% (inactive) | 100% (inactive) | 96.6% (inactive) | 97.5% (inactive) | 61.4% | 226% (inactive) | 29.6% (inactive) | 92.2% (inactive) | 4% (inactive) | -9.17% (inactive) | 3.4% (inactive) | -0.51% (inactive) | 99.7% (inactive) | -0.04 (inactive) | -2% (inactive) | 14.9% (inactive)
11 | COc1ccc(C(=O)NCCC2=CCCCC2)cc1[N+](=O)[O-] | 107% (inactive) | 104% (inactive) | 106% (inactive) | 114% (inactive) | 106% (inactive) | 62.5% | 194% (inactive) | 12.3% (inactive) | 99.5% (inactive) | 1% (inactive) | -5.02% (inactive) | 15.5% (inactive) | -2.15% (inactive) | 97.5% (inactive) | 1.08 (active) | 5% (inactive) | -3.11% (inactive)
12 | CCCN(CCC)C(=O)C(CCC(=O)O)NC(=O)c1ccccc1 (stereo unspecified) | 98.8% (inactive) | 109% (inactive) | 95.4% (inactive) | 92% (inactive) | 94.5% (inactive) | 59.4% | 977% (inactive) | 7.85% (inactive) | 94.3% (inactive) | 7% (inactive) | -4.18% (inactive) | -5.39% (inactive) | -4.29% (inactive) | 99.8% (inactive) | -0.2 (inactive) | -8% (inactive) | 6.11% (inactive)
13 | O=CNC1CCCc2c1[nH]c1ccc(Cl)cc21 (stereo unspecified) | 101% (inactive) | 96.2% (inactive) | 100% (inactive) | 89.4% (inactive) | 98.3% (inactive) | 64.4% | 173% (inactive) | -5.64% (inactive) | 113% (inactive) | 2% (inactive) | 3.11% (inactive) | -3.47% (inactive) | 0.49% (inactive) | 95.9% (inactive) | -0.04 (inactive) | -3% (inactive) | 8.06% (inactive)
14 | COc1cc2c(cc1OC)C(C)=NC1(CCCCC1)C2 | 99.2% (inactive) | 98.6% (inactive) | 95.1% (inactive) | 106% (inactive) | 107% (inactive) | 62.8% | 215% (inactive) | -29.2% (inactive) | 100% (inactive) | 6% (inactive) | -21.7% (inactive) | 20.9% (inactive) | 8.37% (inactive) | 131% (inactive) | -0.04 (inactive) | -52% (inactive) | -14.8% (inactive)
15 | CC(C)=CCC/C(C)=C/CC/C(C)=N/O | 97.4% (inactive) | 115% (inactive) | 91% (inactive) | 108% (inactive) | 93.5% (inactive) | 59.7% | 199% (inactive) | 6.4% (inactive) | 97.4% (inactive) | 4% (inactive) | 3.47% (inactive) | -1.05% (inactive) | -1.49% (inactive) | 103% (inactive) | 0.08 (inactive) | -63% (inactive) | -2.4% (inactive)
16 | CC(C)Oc1ccc2c(=O)c(-c3ccccc3)coc2c1 | 86.5% (inactive) | 101% (inactive) | 106% (inactive) | 83.1% (inactive) | 94% (inactive) | 66.7% | 209% (inactive) | -7.12% (inactive) | 94.6% (inactive) | 0% (inactive) | 1.13% (inactive) | 2.38% (inactive) | 1.01% (inactive) | 101% (inactive) | -0.53 (inactive) | 13% (inactive) | -5.73% (inactive)
17 | CC(C)C(=O)Nc1cccnc1 | 103% (inactive) | 99.6% (inactive) | 99.6% (inactive) | 115% (inactive) | 106% (inactive) | 68.8% | 294% (inactive) | 21.4% (inactive) | 85.9% (inactive) | 4% (inactive) | 0.35% (inactive) | -1.65% (inactive) | 4.74% (inactive) | 99.3% (inactive) | -0.13 (inactive) | -4% (inactive) | 0% (inactive)
18 | CC(=O)Oc1cc2oc(=O)cc(C)c2cc1OC(C)=O | 101% (inactive) | 102% (inactive) | 99.6% (inactive) | 73.5% (inactive) | 86% (inactive) | 60% | 207% (inactive) | -5.89% (inactive) | 102% (inactive) | 10% (inactive) | -3.64% (inactive) | 3.54% (inactive) | 1.09% (inactive) | 101% (inactive) | 0.08 (inactive) | 7% (inactive) | -15.2% (inactive)
